The values that follow come from PubChem BioAssay AID488829 (NMMLSC, 2010).

The experiment in a line: autofluorescence of compounds in yeast s288c, dose response, artefact control for yeast TOR pathway GFP screen, primary hits, KU SAR, s288c parental (AID 488829). The following applies: S. cerevisiae s288c parental, compound autofluorescence, flow cytometry, 3 h; at 33 µM; stronger effect = higher value.

The other results are listed elsewhere or left out. Values without a mark were called inactive.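 Rule for the calls: active = fluorescence change span, or the activity score built from it, above 25; inactive = the rest.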

Regarding `Cc1ccc(-c2nn(C(C)(C)C)c3ncnc(N)c23)cc1`, the fluorescence change (span) is 0.41. As to `CN(C)CCCNc1nc(N)c([N+](=O)[O-])c(Nc2cccc(F)c2)n1`, the fluorescence change (span) was 0.05.
